The list is not random: actives were taken first. Their share in the collection is about 21%.
CYP2C9 inhib: inhibitors of human CYP2C9; P11712; CYP2C9 Supersomes, luciferin-H conversion, luminescence; inhibition, % at 5 µM; actives 20% (n = 96,000); AID 777;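 active means blocking of liver enzyme CYP2C9 beyond about 50% at 5 µM, limit read from the data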
Target sequence (P11712 whole entry, looked up): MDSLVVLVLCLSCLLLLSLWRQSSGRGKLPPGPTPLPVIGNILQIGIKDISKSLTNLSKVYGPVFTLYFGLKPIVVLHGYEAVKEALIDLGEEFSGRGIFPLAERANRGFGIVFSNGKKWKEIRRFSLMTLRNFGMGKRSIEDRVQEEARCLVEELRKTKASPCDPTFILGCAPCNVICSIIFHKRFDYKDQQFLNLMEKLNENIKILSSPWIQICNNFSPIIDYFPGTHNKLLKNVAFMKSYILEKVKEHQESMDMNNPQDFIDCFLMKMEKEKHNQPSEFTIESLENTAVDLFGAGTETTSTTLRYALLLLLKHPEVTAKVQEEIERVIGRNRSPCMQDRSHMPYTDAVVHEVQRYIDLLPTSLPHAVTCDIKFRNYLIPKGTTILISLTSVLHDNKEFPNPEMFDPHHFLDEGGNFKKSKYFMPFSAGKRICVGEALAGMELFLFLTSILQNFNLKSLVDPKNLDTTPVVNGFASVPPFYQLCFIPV
CYP2C19 act: increases human CYP2C19 enzyme activity; 96,000 tested, under 10 active; activation factor at 5 µM; recombinant CYP2C19, luciferin-H EGE luminescence; active compounds read high; 0 = fully inhibited enzyme, 1 = untreated enzyme; P33261; AID 1025;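 active means activation factor of at least 2 at 5 µM in the primary screen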;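 further: 0 = wells with 2.5 mM tranylcypromine and 1 = vehicle-only wells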
MRP1 act: activates MRP-1 | H69AR cells + doxorubicin, viability rescue, CellTiter-Glo | viability increase, % at 10 µM | actives 0.61% (n = 140,000) | AID 799;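 active means viability gain under doxorubicin at or above a set limit, the compound median plus 3 SD, cut at about 4.7% in these data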;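 further: MRP-1 overexpressing cells given doxorubicin 25 µM after compound pretreatment; 18-22 h compound pretreatment then 72 h with doxorubicin before readout; 0% = doxorubicin-only wells and 100% = vehicle-treated cells without doxorubicin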
CYP2C19 inhib: human CYP2C19 inhibition; P33261; CYP2C19 Supersomes, luciferin-H EGE luminescence, 30 min; inhibition, % at 5 µM; actives 21% (n = 96,000);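 active means CYP2C19 inhibition above a set limit at 5 µM in the primary screen, cut at about 50% in these data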;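 further: plate controls were negative control wells for no effect and 2.5 mM tranylcypromine positive control for full effect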
MRP reversal: MRP-mediated drug resistance reversal; H69AR cells + 2 uM doxorubicin, CellTiter-Glo, 72 h; differential viability (reversal), % at 10 µM; actives 0.04% (n = 85,000); AID 602;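 active means viability drop by adding the cancer drug above about 55%, with treated viability meeting a 40% cutoff, limit read from the data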;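 further: viability without doxorubicin minus viability with 2 µM doxorubicin for each compound; larger differential means the compound sensitizes cells more to doxorubicin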
CYP2C9 act: activators of human CYP2C9; P11712; recombinant CYP2C9, luciferin-H conversion, luminescence; active compounds read high; factor 1 = untreated enzyme, 0 = blocked; activation factor at 5 µM; actives 1.4% (n = 96,000);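 active means activation factor of 2 or more for CYP2C9 at a 5 µM dose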;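 further: 0 = sulfaphenazole-blocked wells and 1 = vehicle-only wells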
* = called active by the depositor; . = no result shown.

SMILES	CYP2C9 inhib	CYP2C19 act	MRP1 act	CYP2C19 inhib	MRP reversal	CYP2C9 act
CSC1=C(C#N)C(CC(C)C)C(C(C)=O)=C(C)N1 (configuration not stated)	48.8	0.2	-0.9	81.5*	13.6	0.5
Cc1cc(C)c2cc(C(O)c3nnnn3Cc3ccccc3)c(=O)[nH]c2c1 (configuration not stated)	-0.4	1	-3.9	3.2	-11.6	1
CCOC(=O)CCSc1nc(C)c2ccccc2n1	-41.2	0.8	-0.5	20.5	5.8	1.4
COc1ccc(CSc2n[nH]c(C)n2)cc1Br	14.0	0.6	1.0	38.7	.	0.9
c1ccn(-c2ncnc3sc4c(c23)CCCC4)c1	34.5	0	-1.4	96.4*	0.5	0.7
Cc1cc(C)c(NC(=O)/C(=C/c2ccccc2)c2ccccc2)c(C)c1	.	.	-0.5	.	.	.
CCOCCCNC(=O)Cc1c(C(=O)O)[nH]c2ccc(Cl)cc12	.	.	-2.1	.	.	.
CCCN(CCC)C1CC(=O)N(Cc2ccccc2)C1=O (configuration not stated)	11.5	0.2	-4.0	85.0*	1.4	0.9
COc1ccc(N2C(=O)CC(n3c(CCCCO)nc4ccccc43)C2=O)cc1 (configuration not stated)	-1.9	1	-1.9	-2.2	7.2	1
Cc1ccc(-n2nc(C)c(NS(=O)(=O)c3ccccc3)c2C)cc1C	96.4*	0.6	0.9	41.9	11.3	0
CC(NC(=O)c1ccccc1NC(=O)c1ccco1)c1ccccc1 (configuration not stated)	69.6*	0.6	-4.2	36.4	-9.4	0.3
CCN(CC)c1ccc(C(=O)N/N=C(\C)c2ccc(OC)c(OC)c2)cc1	.	.	0.6	.	.	.
N#CCC(=N)N1CCN(c2ccccc2Cl)CC1	27.1	0.7	0.4	30.3	.	0.7
Cc1ccc2[nH]c3c(c2c1)CN(C(=O)CN1CCSCC1)CC3	15.4	0.5	-1.4	50.9*	8.4	0.8
CCn1c(C(=O)NCc2cccnc2)cc2sc(Cl)cc21	90.4*	0	-3.6	99.1*	.	0.1
Cc1ccccc1CSc1nc2ccccc2c(=O)[nH]1	.	.	1.9	.	.	.
CC(C)c1ccc(OCC(=O)NCCO)cc1	.	.	1.8	.	.	.
COc1c2c(nc3occc13)C(CCC(C)(C)O)(OC)C(O)CC2 (configuration not stated)	54.3*	0.4	2.8	56.3*	-2.9	0.5
O=C(NCc1ccccn1)c1cc2ccccn2n1	-10.8	1	0.3	-2.8	6.8	1.1
O=C1Nc2ccccc2/C1=C\c1cccn1-c1ccc(OC(F)(F)F)cc1	87.4*	0.9	-4.2	11.4	.	0.1
Cc1ccc(NC(=O)Cn2c(-c3ccc(F)cc3)cnc2SCC(=O)Nc2c(C)cccc2C)cc1	.	.	-3.9	.	.	.
Cc1ccc(C(=O)Nc2cc(C)c(OCC(=O)N3CCOCC3)c(C)c2)cc1	78.0*	0.9	-0.8	9.6	-22.1	0.2
COc1nc(N/N=C/c2cc3c(cc2Br)OCO3)nc(N2CCOCC2)n1	77.4*	0.7	-1.6	34.7	.	0.2
Cc1ccc2cc(C#N)c(SCC(=O)NCc3ccco3)nc2c1	75.1*	0.9	-1.6	11.0	-5.2	0.2
O=C(CSc1nc(SCC(=O)NCc2ccccc2)n(-c2ccccc2)n1)NCc1ccccc1	82.9*	0.3	-1.6	66.0*	-6.6	0.2
SMILES	CYP2C9 inhib	CYP2C19 act	MRP1 act	CYP2C19 inhib	MRP reversal	CYP2C9 act
COC(=O)c1ccc(C)c(NC(=O)CCSc2ccccc2)c1	55.4*	0.7	-0.5	29.4	.	0.4
Cc1cc(C)c(S(=O)(=O)n2nc(C)c(Br)c2C)c(C)c1	.	.	-0.3	.	.	.
CCc1cccc(C)c1NC(=O)C(c1ccccc1)N1CCC1=O (configuration not stated)	-8.6	1.1	-2.8	-14.6	.	1.1
CCn1cc(/C=C/C(=O)Nc2ccn(Cc3c(F)c(F)c(F)c(F)c3F)n2)cn1	.	.	-3.9	.	.	.
COC(=O)C(O)(CC(=O)Nc1cc(OC)c(OC)c(OC)c1)C(F)(F)F (configuration not stated)	.	.	0.1	.	5.3	.
O=C(C(c1ccccc1)c1ccccc1)N1CCN(Cc2ccco2)CC1	.	.	-4.1	.	1.0	.
COc1ccccc1CNC(=O)Nc1cccs1	41.1	0.1	-4.2	87.5*	10.2	0.6
COc1ccc(OC)c(NC(=O)c2nnn(CCc3ccccc3)c2N)c1	14.6	1.1	-1.4	-5.4	-8.5	0.9
CC1=CC(C)(C)N(S(=O)(=O)c2ccc(C)cc2)c2ccc(C)cc21	39.6	0.6	-4.0	38.1	-19.8	0.6
CC1=C(C(=O)OC(C)C)C(c2coc3ccccc3c2=O)C2=C(CCCC2=O)N1 (configuration not stated)	62.4*	0.5	-1.1	46.4	-10.6	0.4
CC1CCN(c2nc(-c3ccncc3)nc3ccccc23)CC1	75.8*	0.1	-2.2	92.7*	16.5	0.2
COc1ccccc1NS(=O)(=O)c1ccc(Cl)c(NC(=O)CN2C(=O)c3ccccc3C2=O)c1	.	.	-0.4	.	.	.
NS(=O)(=O)c1ccc(CCNC2CC(=O)N(CCc3ccccc3)C2=O)cc1 (configuration not stated)	-15.1	1.1	-1.5	-11.9	7.1	1.2
COc1cc([C@H]2[C@@H]3CCCC[C@]3(O)CCN2Cc2ccccc2F)ccc1O	37.3	0.2	-1.5	82.6*	15.2	0.6
O=C(CCC(=O)NC1CC1)Nc1nnc(C2CCCCC2)s1	-25.2	1.1	0.7	-9.1	5.1	1.3
CCCOc1c(Cl)cc(C(=O)Nc2ccc3c(c2)OCO3)cc1OCC	9.8	0.9	-3.9	7.3	.	0.9
Cc1ccc(S(=O)(=O)CC#CCOC(=O)c2ccc([N+](=O)[O-])cc2)cc1	34.0	0.8	-3.2	23.9	-1.6	0.7
COc1ccc(NC(=O)CSc2nnc(C3CC3)n2-c2ccccc2)cc1	36.6	0.7	-1.1	25.7	0.9	0.6
CCOC(=O)c1cc2sccc2n1CC(=O)N1CCc2ccccc21	25.4	0.9	-0.8	14.6	-8.6	0.7
COC(=O)c1cc(NS(=O)(=O)c2ccc(NC(C)=O)cc2)cc(C(=O)OC)c1	38.4	0.5	-0.4	52.7*	4.2	0.6
Cc1ccccc1-n1ncc2c(SCC(=O)NCc3cccs3)ncnc21	33.5	0.9	-5.1	10.9	-29.0	0.7
O=C(NC(NC(=S)Nc1cc(Cl)ccc1Cl)C(Cl)(Cl)Cl)c1ccco1 (configuration not stated)	96.7*	0.2	-5.5	80.7*	.	0
O=C(CCn1c(=O)sc2ccccc21)NCc1cccs1	.	.	-1.9	.	-5.2	.
Cc1ccc(-c2nnn(CC(=O)N(CC(=O)NC3CCCC3)c3cnc4ccccc4c3)n2)o1	76.6*	0.6	-2.2	44.4	-10.8	0.2

Assay outcomes deposited in PubChem BioAssay by several laboratories.
